{"source": "the supplement of paper PMC10600219", "note": "Where a name gives a salt, the structure may show the parent alone. The full ranking holds about 2,800 compounds; the median of “cell viability relative to vehicle” is about 0.98, and the lowest 2% start at about 0.45. The sample as a whole holds a higher share of the lowest values than the screen did."}
{"system": "NCI-H2228 alectinib-DTP", "experiment": "cell viability relative to vehicle (fraction of vehicle); NCI-H2228 is an ALK-positive lung cancer line and DTP means drug-tolerant persister; higher = less growth inhibition", "details": "100 nM; treatment time 6 days", "outline": "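Parental NCI-H2228 cells and drug-tolerant persister cells (made with 1000 nM of a targeted drug for 13 days) were seeded in 384-well plates. The next day, the 3114-agent TargetMol anti-cancer compound library was added at 100 nM, with DMSO as vehicle. After 6 days, ATP was read with the CellTiter-Glo 3D Cell Viability Assay. Each value is cell viability relative to vehicle-treated cells.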"}
{"smiles": "CC(C)[C@]12O[C@H]1[C@@H]1O[C@]13[C@]1(O[C@H]1C[C@H]1C4=C(CC[C@@]13C)C(=O)OC4)[C@@H]2O", "note": "[Triptolide]", "cell viability": 0.133}
{"smiles": "CCCC(C)(C)c1ccc2c(c1)OC(C)(C)[C@@H]1CC=C(C)C[C@@H]21", "cell viability": 0.862}
{"smiles": "Cc1ccc(/N=C/N(C)/C=N/c2ccc(C)cc2C)c(C)c1", "note": "[Amitraz]", "cell viability": 0.902}
{"smiles": "COc1ccc2c(c[n+](C)c3c4cc5c(cc4ccc23)OCO5)c1OC", "note": "[Chelerythrine chloride]", "cell viability": 1.04}
{"smiles": "COc1ccc2c(c[n+](C)c3c4cc5c(cc4ccc23)OCO5)c1OC", "note": "[Chelerythrine]", "cell viability": 1.03}
{"smiles": "CC(=O)O[C@H]1C(=O)[C@@]2(C)[C@H]([C@H](OC(=O)c3ccccc3)[C@]3(O)C[C@H](O)C(C)=C1C3(C)C)[C@]1(OC(C)=O)CO[C@@H]1C[C@@H]2O", "note": "[Baccatin III]", "cell viability": 1}
{"smiles": "C/C(=C\\c1csc(C)n1)[C@@H]1C[C@@H]2O[C@@H]2CCC[C@H](C)[C@H](O)[C@@H](C)C(=O)C(C)(C)[C@@H](O)CC(=O)O1", "note": "[Epothilone A]", "cell viability": 0.529}
{"smiles": "C/C(=C\\c1csc(C)n1)[C@@H]1C[C@@H]2O[C@]2(C)CCC[C@H](C)[C@H](O)[C@@H](C)C(=O)C(C)(C)[C@@H](O)CC(=O)O1", "note": "[Epothilone B]", "cell viability": 0.433}
{"smiles": "C[C@@H]1C(=O)O[C@H]2[C@H](O)[C@@]34O[C@@H]5OC(=O)[C@H](O)[C@@]56[C@H](C(C)(C)C)[C@H](O)C(OC3=O)[C@]64[C@@]12O", "note": "(stereo partly specified) [Ginkgolide C]", "cell viability": 0.969}
{"smiles": "C/C=C/c1cc(OC)c(OC)cc1OC", "note": "[alpha-Asarone]", "cell viability": 0.92}
{"smiles": "NC[C@H](CC(=O)O)c1ccc(Cl)cc1", "note": "[(R)-baclofen]", "cell viability": 1.07}
{"smiles": "NCCc1c[nH]c2ccccc12", "note": "[Tryptamine]", "cell viability": 1.12}
{"smiles": "NCCCNCCCN", "note": "[Bis(3-aminopropyl)amine]", "cell viability": 0.833}
{"smiles": "CCC(C)C(=O)O[C@@H]1[C@@H](OC(C)=O)[C@]2(C)[C@H](C(C)=O)CC[C@@]23O[C@]32CC[C@H]3C[C@@H](O[C@H]4C[C@@H](OC)[C@H](O[C@@H]5O[C@H](C)[C@@H](O)[C@@H](OC)[C@H]5O)[C@@H](C)O4)CC[C@]3(C)[C@@H]12", "note": "(stereo partly specified) [Tenacissoside H]", "cell viability": 1.14}
{"smiles": "CO[C@H]1C[C@H](O[C@H]2CC[C@]3(C)[C@H]4CC[C@]5(C)[C@@H](C6=CC(=O)OC6)CC[C@]5(O)[C@@H]4CC[C@]3(O)C2)O[C@H](C)[C@H]1O[C@@H]1O[C@H](CO)[C@@H](O)[C@H](O)[C@H]1O", "note": "[Periplocin]", "cell viability": 0.443}
{"smiles": "CC(=O)O[C@H]1C[C@H](O[C@H]2[C@@H](O)C[C@H](O[C@H]3[C@@H](O)C[C@H](O[C@H]4CC[C@@]5(C)[C@H](CC[C@@H]6[C@@H]5C[C@@H](O)[C@]5(C)[C@@H](C7=CC(=O)OC7)CC[C@]65O)C4)O[C@@H]3C)O[C@@H]2C)O[C@H](C)[C@H]1O[C@@H]1O[C@H](CO)[C@@H](O)[C@H](O)[C@H]1O", "note": "[Lanatoside C]", "cell viability": 0.49}
{"smiles": "NCC(CC(=O)O)c1ccccc1", "note": "(stereo unspecified) [Phenibut]", "cell viability": 1.03}
{"smiles": "COc1ccc2c(c1O)-c1c(OC)c(OC)cc3c1[C@H](C2)N(C)CC3", "note": "[(+)-Isocorydine hydrochloride]", "cell viability": 0.9}
{"smiles": "CCC12C=CCN3CC[C@@]4(c5ccc(OC)cc5N(C)[C@H]4[C@@](O)(C(=O)OC)[C@@H]1OC(C)=O)[C@@H]32", "note": "(stereo partly specified) [Vindoline]", "cell viability": 1.1}
{"smiles": "N#CC(C#N)=Cc1ccc([N+](=O)[O-])c(O)c1", "cell viability": 1.05}
{"smiles": "C[C@H]1CCC/C=C/[C@@H]2C[C@H](O)C[C@H]2[C@H](O)/C=C/C(=O)O1", "note": "[Brefeldin A]", "cell viability": 0.0894}
{"smiles": "C[C@H]1C(=O)O[C@@H]2CCN3CC=C(COC(=O)[C@](C)(O)[C@]1(C)O)[C@H]23", "note": "[Monocrotaline]", "cell viability": 0.941}
{"smiles": "C[N+]1([O-])[C@@H]2CC(OC(=O)[C@H](CO)c3ccccc3)C[C@H]1[C@@H]1O[C@@H]12", "note": "(stereo partly specified) [Scopolamine N-oxide HBr]", "cell viability": 1.07}
{"smiles": "C[C@@H]1CCC=C2C(=O)C[C@H]3OOC(C)(C)[C@H]3[C@]21C", "note": "[Nardosinone]", "cell viability": 0.941}
{"smiles": "COc1ccc2c(c1)[nH]c1c(C)nccc12", "note": "[Harmine]", "cell viability": 0.801}
{"smiles": "Nc1ncnc2c1ccn2[C@@H]1O[C@H](CO)[C@@H](O)[C@H]1O", "note": "[Tubercidin]", "cell viability": 0.389}
{"smiles": "CC(=O)Nc1ccc(OC[C@](C)(O)C(=O)Nc2ccc([N+](=O)[O-])c(C(F)(F)F)c2)cc1", "note": "[Andarine]", "cell viability": 0.917}
{"smiles": "C[C@H](CS(C)(=O)=O)n1ccc2c(C(F)(F)F)c(C#N)ccc21", "cell viability": 1.09}
{"smiles": "O=P(O)(NCCCl)NCCCl", "note": "[Palifosfamide]", "cell viability": 1.17}
{"smiles": "Cc1c(N[C@@H](c2nnc(-c3ccc(C#N)cc3)o2)[C@H](C)O)ccc(C#N)c1Cl", "note": "[Testolone]", "cell viability": 1.21}
{"smiles": "C[C@]12CC[C@H](O)C[C@H]1CC[C@@H]1[C@@H]2CC[C@]2(C)[C@@H](c3ccc(=O)oc3)CC[C@]12O", "note": "[Bufalin]", "cell viability": 0.101}
{"smiles": "CC(=O)O[C@H]1[C@H]2O[C@]23[C@@H]2CC[C@@H]4C[C@@H](O)CC[C@]4(C)[C@H]2CC[C@]3(C)[C@H]1c1ccc(=O)oc1", "note": "[Cinobufagin]", "cell viability": 0.142}
{"smiles": "C[C@]12CC[C@H](O)C[C@H]1CC[C@@H]1[C@@H]2CC[C@]2(C)[C@@H](c3ccc(=O)oc3)C[C@H]3O[C@]132", "note": "[Resibufogenin]", "cell viability": 1.07}
{"smiles": "C[C@]12CC[C@H](O)C[C@H]1CC[C@@H]1[C@@H]2CC[C@]2(C)[C@@](O)(c3ccoc3)CC[C@]12O", "note": "[Rostafuroxin]", "cell viability": 0.988}
{"smiles": "C[C@]12CC[C@H](O)C[C@@H]1CC[C@@H]1[C@@H]2CC[C@]2(C)C(=O)CC[C@@H]12", "note": "[Epiandrosterone]", "cell viability": 0.814}
{"smiles": "Cc1c(C(=O)Nc2cccc(C(F)(F)F)c2)cc(-c2ccccc2)n1CCCN1CCOCC1", "cell viability": 0.946}
{"smiles": "Cc1ccccc1-n1c(Cn2cnc3c(N)ncnc32)nc2cccc(C)c2c1=O", "cell viability": 1.07}
{"smiles": "C=C1C2CC3(C1O)C1CC4C5(C)CCC(O)C4(C1N(CC)C5)C3CC2=O", "note": "(stereo unspecified) [Napellonine]", "cell viability": 0.931}
{"smiles": "CCO[C@H]1O[C@@H]2O[C@@]3(C)CC[C@H]4[C@H](C)CC[C@@H]([C@H]1C)[C@@]24OO3", "note": "[Arteether]", "cell viability": 0.856}
{"smiles": "CC(=O)OC(C)(C)/C=C/C(=O)[C@](C)(O)[C@H]1[C@H](O)C[C@@]2(C)[C@@H]3CC=C4[C@H](C[C@H](O)C(=O)C4(C)C)[C@]3(C)C(=O)C[C@]12C", "note": "[Cucurbitacin B]", "cell viability": 0.146}
{"smiles": "COc1ccc2c(c1OC)CN1CCc3cc4c(cc3C1C2)OCO4", "note": "(stereo unspecified) [Tetrahydroberberine THB]", "cell viability": 1.01}
{"smiles": "CC[C@@]1(O)C(=O)OCc2c1cc1n(c2=O)Cc2cc3ccccc3nc2-1", "note": "[(S)-(+)-Camptothecin]", "cell viability": 0.36}
{"smiles": "CCc1c2c(nc3ccccc13)-c1cc3c(c(=O)n1C2)COC(=O)[C@]3(O)CC", "note": "[7-Ethylcamptothecin]", "cell viability": 0.361}
{"smiles": "COc1ccc(/C=C/C=C2C(=O)NC(=O)NC2=O)cc1", "cell viability": 0.972}
{"smiles": "N#C/C=C1/C=C[C@@H](O)[C@H](O)[C@H]1O[C@@H]1O[C@H](CO)[C@@H](O)[C@H](O)[C@H]1O", "note": "[Griffonin]", "cell viability": 0.984}
{"smiles": "Clc1ccc([C@]23CNC[C@H]2C3)cc1Cl", "note": "[Amitifadine hydrochloride]", "cell viability": 1.06}
{"smiles": "CC(=O)O[C@H]1CC[C@H]2[C@@H]3CCC4=CC(=O)CCC4=C3C=C[C@]12C", "note": "[Trenbolone acetate]", "cell viability": 1.15}
{"smiles": "N#C[C@H](O[C@@H]1O[C@H](CO[C@@H]2O[C@H](CO)[C@@H](O)[C@H](O)[C@H]2O)[C@@H](O)[C@H](O)[C@H]1O)c1ccccc1", "note": "[Amygdalin]", "cell viability": 0.879}
{"smiles": "N#Cc1nn(-c2c(Cl)cc(C(F)(F)F)cc2Cl)c(N)c1[S+]([O-])C(F)(F)F", "note": "(stereo unspecified) [Fipronil]", "cell viability": 0.905}
{"smiles": "CC1=C[C@H]2[C@@]3(O)[C@H](C)[C@@H](O)[C@]4(O)[C@H]([C@@H]3C=C(CO)C[C@]2(O)C1=O)C4(C)C", "note": "[Phorbol]", "cell viability": 0.999}
{"smiles": "O=C(/C=C/c1ccccc1)OC[C@H]1O[C@@H](O[C@@H]2OC=C[C@H]3[C@H](O)[C@@H]4O[C@]4(CO)[C@@H]23)[C@H](O)[C@@H](O)[C@@H]1O", "note": "[Picroside I]", "cell viability": 1.06}
